PubChem BioAssay (NCATS)
Values joined by “and” are separate entries in the source; they are usually repeats but may differ in a detail not shown here. Identical values can stand only once. Results filed as inconclusive are left out. Values without a mark were called inactive. Active and inactive are the calls of the source. Calls come from the whole dose curve; as a rule, active = well fitted cell-killing curve with a large enough effect; inconclusive = small, poorly fitted or top-dose-only effect, or effect the other way; inactive = no such curve, though single readings can be large or run the other way.

Assay: qHTS of pediatric cancer cell lines to identify multiple opportunities for drug repurposing: Confirmatory screen for Saos-2 cells (AID 1347127); note: nearly all actives have a fitted effect of over 60% in size
Conditions: Saos-2 osteosarcoma cell viability; series mostly up to 45.9 µM; activity change, negative = cytotoxic: at the top concentration
Text: Drug repurposing or repositioning has been offered as a strategy for drug development in oncology programs. This approach has special potential for childhood cancers and other rare or orphan diseases, where the expected return on new drug development has been a disincentive to pharmaceuticals.
In this project we exploit the poly-pharmacology of drugs to discover new indications via phenotypic screening of a panel of 19 well-characterized cell lines derived from solid tumors seen in children and adolescents. The goal is to identify approved drugs with previously unrecognized anticancer properties that has the potential to reveal new mechanisms and biological processes involved in carcinogenesis or drug resistance. We employed a titration-based paradigm (quantitative high-throughput screening or qHTS), where all compounds were tested at multiple concentrations for their effect on cell viability. Concentration-response curves (CRCs) were derived directly from the primary screen, and both potency and efficacy values were used to identify compounds with robust bioactivity profiles. We screened the NIH Chemical Genomics Center (NCGC) Pharmaceutical Collection (NPC) and Mechanism Interrogation Plate (MIPE) small molecule collections of approved and investigational compounds against these cell lines; and measured metabolically active cells after 48 hours of compound treatment as a proxy for cell viability.
Assay Submitter: Nathalia J. Martinez, National Center for Advancing Translational Sciences, National Institutes of Health, Rockville, MD, USA; email: natalia.martinez@nih.gov
[1] Shen, M et al. Quantitative high-throughput phenotypic screening of pediatric cancer cell lines identifies multiple opportunities for drug repurposing. Oncotarget 2017 Dec 19;9(4):4758-4772. PMID 29435139.
The cells were obtained from University of North Carolina (UNC), Pediatric Preclinical Testing Program (PPT), and Coriell Institute (CI).
qHTS cell viability assay:
Cells were assayed in growth media at a density of 500-1,000 cells/well. Five microliters of cells were dispensed into 1,536-well, white, solid-bottom, TC-treated plates (Greiner Bio One) using a multidrop dispenser and incubated at 37 degrees C, 5% CO2, under a humidified atmosphere for 5 hours. Twenty-three nanoliters of compounds and controls (neutral control DMSO or positive control bortezomib at final concentration of 2.3 µM) were subsequently transferred by Kalypsys pintool. For primary screens, the MIPE collection was tested at 11-point dilutions (final concentrations range from 0.78 nM to 46 µM) and the NPC collection at 8-point dilutions (final concentrations range from 0.59 nM to 46 µM). Compounds tested in follow-up screens were assayed at 11-point dilutions. Cells were incubated for 48 hours, followed by addition of 3 µL of CellTiter-Glo (Promega). After a 15 min incubation at room temperature, samples were analyzed for luminescence intensity using a ViewLux High-throughput CCD imager equipped with clear filters.
Potency is the fitted concentration of half-maximal effect.

Row | SMILES | activity change, negative = cytotoxic | Potency | outcome
1 | O=c1[nH]cnc2c1ncn2[C@H]1CC[C@@H](CO)O1 | 13% | – | –
2 | O=C(Nc1cccc(Br)c1)c1cccc(S(=O)(=O)N2CCCCCC2)c1 | -13.4% | – | –
3 | O=C(O)CCC1CCC(c2cc(F)ccc2F)(S(=O)(=O)c2ccc(Cl)cc2)CC1 (centres undefined) | 28.3% | – | –
4 | COc1ncc(-c2ccc3nccc(-c4ccnnc4)c3c2)cc1NS(=O)(=O)c1ccc(F)cc1F | – | 0.0465 µM (active) | –
5 | CC1(C)CCC2=C(O1)c1ccccc1C(=O)C2=O | – | 10.4 µM (active) | –
6 | CC1(C)S[C@H]2[C@H](NC(=O)[C@@H](N)c3ccc(O)cc3)C(=O)N2[C@@H]1C(=O)O | – | – | inactive
7 | O=C(O)c1ccc(-c2cc3cccnc3c(-c3ccc4nonc4c3)n2)cc1 | – | 5.22 µM (active) | –
8 | OC[C@H]1O[C@@H](n2cnc3c2NC=NC[C@@H]3O)C[C@H]1O | 13.1% | – | –
9 | O=C1NC(=O)C(=Cc2ccc3c(c2)OC(F)(F)O3)S1 | 4.29% | – | –
10 | COc1cc(N2CCC(N3CCN(C)CC3)CC2)ccc1Nc1ncc(Cl)c(Nc2ccccc2S(=O)(=O)C(C)C)n1 | – | 1.85 µM (active) | –
11 | NC1=N[C@@]2(c3cc(NC(=O)c4ccc(F)cn4)ccc3F)COC[C@@H]2CS1 | – | – | inactive
12 | CN(C)C1CCN(C(=O)c2ccc(NC(=O)Nc3nc(N4CCOCC4)nc(N4CCOCC4)n3)cc2)CC1 | – | 0.329 µM (active) | –
13 | CCCCCCCCCCCC1=C(O)C(=O)C=C(O)C1=O | – | – | inactive
14 | N[C@@]1(C(=O)O)CS(=O)(=O)[C@H]2[C@H](C(=O)O)[C@H]21 | – | 1.31 µM (active) | –
15 | COc1cccc(-c2cc(=O)c3ccccc3o2)c1N | 10.2% | – | –
16 | CCc1ccc(OCc2ccccc2C(=O)Nc2ccc3nc(C)cc(N)c3c2)cc1 | – | 9.27 µM (active) | –
17 | O=C(NCc1ccncc1)C12C[C@H]3C[C@@H](C1)CC(c1ccc(Cl)cc1)(C3)C2 | – | 16.5 µM (active) | –
18 | NS(=O)(=O)c1cccc2c1C(=O)c1cccc(O)c1C2=O | – | 0.928 µM (active) | –
19 | CC(=O)Nc1ccc([C@H](C)C(=O)Nc2ncc(C(C)C)s2)cc1 | – | 5.22 µM (active) | –
20 | COc1ccc(-c2coc3cc(O)cc(O)c3c2=O)cc1 | 18.9% | – | –

Row | SMILES | activity change, negative = cytotoxic | Potency | outcome
21 | CC(C)n1nc(-c2ccc3oc(N)nc3c2)c2c(N)ncnc21 | – | 0.233 µM (active) | –
22 | C=C1C(=O)[C@@]23C(CC[C@@H]1[C@H]2O)[C@@]12CO[C@]3(O)[C@@H](O)[C@@H]1C(C)(C)CC[C@@H]2O (some centres undefined) | – | 10.4 µM (active) | –
23 | CC1(C)CCC[C@@]2(C)[C@@H]1CC[C@@]1(C)OC(=O)C[C@H]21 | 9.97% | – | –
24 | CC(=NNC(=S)N1CCC1)c1ccccn1 | – | – | inactive
25 | CC[C@]1(O)C[C@@H]2CN(CCc3c([nH]c4ccccc34)[C@@](C(=O)OC)(c3cc4c(cc3OC)N(C=O)[C@@H]3C45CCN4CC=C[C@](CC)([C@H]45)[C@@H](OC(C)=O)[C@]3(O)C(=O)OC)C2)C1 (some centres undefined) | 19.1% | – | –
26 | O=c1cc(-c2ccc(O)cc2)oc2cc(O)cc(O)c12 | -25.8% | – | –
27 | O=C1c2ccccc2-[n+]2ccc3c([nH]c4ccccc43)c21 | – | 0.928 µM (active) | –
28 | O=C(O)c1ccc(-c2c[nH]c3ncc(-c4ccccc4)cc23)cc1C1CCCC1 | -3.13% | – | –
29 | CO[C@H]1C=CC=C(C)C(=O)NC2=CC(=O)C(NCCN(C)C)=C(C[C@@H](C)C[C@H](OC)[C@@H](O)[C@@H](C)C=C(C)[C@@H]1OC(N)=O)C2=O | 14% | – | –
30 | CC(=O)Oc1cc2c(s1)CCN(C(C(=O)C1CC1)c1ccccc1F)C2 (centres undefined) | 5.39% | – | –
31 | O=C1C(Cl)=C(NCCN2CCOCC2)C(=O)c2ncccc21 | – | 1.17 µM (active) | –
32 | CO[C@H]1C(=O)[C@]2(C)[C@@H](OC)C[C@H]3OC[C@@]3(OC(C)=O)[C@H]2[C@H](OC(=O)c2ccccc2)[C@]2(O)C[C@H](OC(=O)[C@H](O)[C@@H](NC(=O)OC(C)(C)C)c3ccccc3)C(C)=C1C2(C)C | – | 0.0147 µM (active) | –
33 | CC1(C)O[C@H]2C[C@@H]3[C@H]4CCC5=CC(=O)C=C[C@]5(C)[C@@]4(F)[C@@H](O)C[C@]3(C)[C@]2(C(=O)CO)O1 | 12.9% | – | –
34 | CC(=O)O[C@]1(C(C)=O)CC[C@@H]2[C@@H]3C[C@H](C)C4=CC(=O)CC[C@]4(C)[C@H]3CC[C@@]21C | -11.1% | – | –
35 | CC[C@]1(O)C[C@@H]2CN(CCc3c([nH]c4ccccc34)[C@@](C(=O)OC)(c3cc4c(cc3OC)N(C)[C@H]3[C@@](O)(C(=O)OC)[C@H](OC(C)=O)[C@]5(CC)C=CCN6CC[C@]43[C@@H]65)C2)C1 | – | 657 nM (active) and 1.17 µM (active) | –
36 | Nc1ncnc2c1ncn2[C@@H]1O[C@@H](CO)[C@H](O)[C@H]1O | -5.71% [at 29.6 µM] | – | –
37 | CC(C)(C(=O)NCC(F)(F)C(F)(F)F)C(=O)N[C@@H]1C(=O)Nc2ccccc2-c2ccccc21 | 18.9% | – | –
38 | Oc1ccc(C2CCN(c3ccnc4ccccc34)CC2)cc1O | -13.6% | – | –
39 | COc1ccc2c(Oc3ccc(NC(=O)c4c(C)n(CC(C)(C)O)n(-c5ccccc5)c4=O)cc3F)ccnc2c1 | -10.4% | – | –
